Test results published in PubChem BioAssay (Tox21).
Where “and” joins values, the source holds several entries; their conditions need not be identical. Equal entries are not always repeated. Inconclusive results are not listed. Unmarked numbers belong to inactive results. Calls of active or inactive are those of the source. Calls come from the whole dose curve. Starred links: 1 amine or outer side, 2 acyl side, 3 side chain; linkers in the order of their positions; H or OH if unused. Positions of bridges follow the written chain, without caps; N, C: chain ends. Non-standard residues stand in square brackets, D forms with d. Residues, ends and D or L forms follow the SMILES beside them. Chains are numbered I, II in the order given. Actinocin(9to1) = Cc1c2oc3c(C)ccc(C(=O)[*:1])c3nc-2c(C(=O)[*:2])c(N)c1=O; NMeV = CN[C@H](C(=O)O)C(C)C; Sar = CNCC(=O)O

Assay: qHTS assay to identify small molecule agonists of H2AX - cell viability counter screen (AID 1224847); note: nearly all actives have a fitted effect of over 30% in size; for activity change, negative = cytotoxicity: top concentration of the series differs between compounds
Conditions: CHO-K1 viability, CellTiter-Glo luminescence, 3 h; series mostly up to 154 µM; activity change, negative = cytotoxicity: at the top concentration
Text: National Center for Advancing Translational Sciences [NCATS]
NIH Chemical Genomics Center [NCGC]
U.S. Environmental Protection Agency [EPA]
National Institutes of Environmental Health Sciences [NIEHS]
National Toxicology Program [NTP]
U.S. Food and Drug Administration [FDA]
HTRF phospho-H2AX (Ser139) assay (Cisbio Bioassays, US) enables the quantitative detection of the histone variant H2AX when phosphorylated on serine 139. When double-stranded DNA breaks, either by ionizing radiation or endogenous physiological processes, H2AX becomes phosphorylated at Ser139. This phospho-Ser139 serves as a sensitive biomarker for the detection of such breaks, localizing the site of DNA repair. So, HTRF phospho-H2AX Ser139 is a pertinent assay to study genome stability, the cell cycle, DNA repair, and it serves as a biomarker for cancer, and to understand aging. Wild type CHO-K1 cells were used to identify the inducers of Phospho-H2AX Ser 139 from the Tox21 compound collections. Also cytotoxicity of the Tox21 10K compound library against the CHO-K1 cell line was tested by measuring the cell viability using CellTiter-Glo assay (Promega, Madison, WI).
Tox21 Assay Protocol Summary:
The CHO-K1 cells suspended in culture medium containing 10% FBS were dispensed at 1000 cells/ 3 ul/well in 1536-well white wall/solid bottom plates (Greiner Bio-One North America, NC) using a Multidrop Combi (Thermo Fisher Scientific Inc., Waltham, MA). After the assay plates were incubated at 37C overnight, 23 nl of compounds at 15 concentrations (from 5-48 columns) or positive control (from 1 to 4 columns) were transferred to the assay plates using a Pintool station (Wako, San Diego, CA) into each well resulting in a final DMSO concentration of 0.76%. After 3hr incubation at 37C, 3 uL/well CellTiter-Glo luminescent cell viability reagent (Promega Corporation, Madison, WI) was added using a Flying Reagent Dispenser (FRD) (Aurora Discovery, CA). After incubation at room temperature for 30 min, the luminescence intensity was read using a ViewLux plate reader (PerkinElmer, Waltham, MA).
% is set by controls: 0 for no effect and ±100 for the full control effect; potency is the fitted concentration of half-maximal effect.

Compound | Potency | activity change, negative = cytotoxicity
Cc1cccc2n[nH]nc12 | inactive | 
NC12CC3CC(CC(C3)C1)C2 |  | 3.65% [at 70.9 µM]
Cc1cc(Cc2cc(C)cc(C(C)(C)C)c2O)c(O)c(C(C)(C)C)c1 | 40.3 µM (active) and 31.8 µM (active) | 
OCCN1CCNCC1 | inactive | 
CC(=O)OCCOCCOCCOC(C)=O | inactive | 
C[N+]1([O-])CCOCC1 |  | 0.432%
O=C(O)c1cc(Cl)cc(Cl)c1 |  | 10.4%
O=C(OCc1ccccc1)c1ccc(O)cc1 |  | 1.55% [at 70.9 µM]
Cc1c2oc3c(C)ccc(C(=O)N[C@@H]4C(=O)N[C@H](C(C)C)C(=O)N5CCC[C@H]5C(=O)N(C)CC(=O)N(C)[C@@H](C(C)C)C(=O)O[C@@H]4C)c3nc-2c(C(=O)N[C@@H]2C(=O)N[C@H](C(C)C)C(=O)N3CCC[C@H]3C(=O)N(C)CC(=O)N(C)[C@@H](C(C)C)C(=O)O[C@@H]2C)c(N)c1=O (I: T[dV]P[Sar][NMeV] / II: T[dV]P[Sar][NMeV]; ester I:1-I:C, II:1-II:C; linker I:N-II:N via Actinocin(9to1)) | inactive | 
O=c1n(CC2CO2)c(=O)n(CC2CO2)c(=O)n1CC1CO1 (stereo not given) | inactive | 
NCCCCCC(=O)O |  | 1.01% [at 70.9 µM]
CC(C)CCOC(=O)c1ccc(N(C)C)cc1 |  | -10.3% [at 70.9 µM]
N[C@@H]1CONC1=O |  | 0.936% [at 70.9 µM]
CC(C)(C)NC(=O)[C@@H]1CN(Cc2cccnc2)CCN1C[C@@H](O)C[C@@H](Cc1ccccc1)C(=O)N[C@H]1c2ccccc2C[C@H]1O | inactive | 
CCn1cc(C(=O)O)c(=O)c2cc(F)c(N3CCNC(C)C3)c(F)c21 (stereo not given) |  | -6.6% [at 70.9 µM]
CCC(=O)/C=C/C1C(C)=CCCC1(C)C (stereo not given) | inactive | 
CCCCOCCOC(=O)c1ccccc1C(=O)OCCOCCCC |  | -1.72%
CCN(CC)C(=S)SSC(=S)N(CC)CC |  | 7.19% [at 70.9 µM]
CC(C)(O)CCC(C)(C)O |  | -4.99%
COc1cc(C(=S)N2CCOCC2)ccc1O |  | -2.8% [at 70.9 µM]

Compound | Potency | activity change, negative = cytotoxicity
Nc1cc(S(=O)(=O)O)cc2cc(S(=O)(=O)O)cc(O)c12 |  | -0.479%
CCCCCCCCCCCCCCCCCl |  | 2.02% [at 31.6 µM]
CCCCCCCCCCCCCC[P+](CCCC)(CCCC)CCCC | 3.99 µM (active) and 31.8 µM (active) | 
O=Cc1ccc(Cl)cc1 |  | -0.212%
CN1C(=O)c2ccc([N+](=O)[O-])cc2C1=O |  | 0.235%
CCCCC/C=C/CC1CC(=O)OC1=O (stereo not given) |  | 7.38%
COC(c1ccccc1)(c1ccccc1)[C@H](Oc1nc(C)cc(C)n1)C(=O)O |  | -1.79% [at 70.9 µM]
O=C(O[C@@H]1Cc2c(O)cc(O)cc2O[C@@H]1c1cc(O)c(O)c(O)c1)c1cc(O)c(O)c(O)c1 | inactive | 
NNCCc1ccccc1 | inactive | 
CCOC(=O)C(C)C(C)=O (stereo not given) |  | 1%
COc1nc(C)nc(Cl)c1NC1=NCCN1 |  | -0.738% [at 70.9 µM]
Cc1cc(OCCOCC[N+](C)(C)Cc2ccccc2)ccc1C(C)(C)CC(C)(C)C | 100 µM (active) and 55.2 µM (active) | 
CCCCC(CC)COC(=O)CC(C(=O)OCC(CC)CCCC)S(=O)(=O)O (stereo not given) | 86.4 µM (active) and 80 µM (active) | 
CCN(CC)CCOc1ccc(/C(=C(\Cl)c2ccccc2)c2ccccc2)cc1 | 81.7 µM (active) | 
COc1ccc(Cc2cnc(N)nc2N)cc1OC |  | 9.08% [at 70.9 µM]
CC(C)(C)c1ccccc1 |  | 4.6%
CCOc1ccccc1C(N)=O | inactive | 
Nc1cc(Cl)c(-c2cc(Cl)c(N)cc2Cl)cc1Cl | 101 µM (active) and 113 µM (active) | 
CCn1c2ccccc2c2cc(N)ccc21 |  | -14.4%
COc1ccc(CCN2CCC(Nc3nc4ccccc4n3Cc3ccc(F)cc3)CC2)cc1 | 32.6 µM (active) | 
